{"source": "PubChem BioAssay (EPA / NIEHS)", "note": "Calls of active or inactive are those of the source. How the source made its calls: active means hit-call score of the fitted dose curve at least 0.9, where 1 is the maximum; inactive means score below 0.9.", "data": [{"test": "BSK_hDFCGF_Proliferation: Cell Proliferation Assessment in the BioMAP Diversity Plus: hDFCGF Assay (AID 2283059);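 further: curves fitted for both rise and fall of signal versus DMSO baseline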", "settings": "primary human foreskin fibroblasts", "protocol": "BSK_hDFCGF is a cell-based, multiplexed-readout assay that uses foreskin fibroblast, a human skin primary cell, with measurements taken at 24 hours after chemical dosing in a 96-well plate.BSK_hDFCGF_Proliferation is an assay component measured in the BSK_hDFCGF assay. It measures […] related to cell proliferation using Sulforhodamine staining technology.Data from the assay component BSK_hDFCGF_Proliferation was analyzed into 1 assay endpoint. This assay endpoint, BSK_hDFCGF_Proliferation, was analyzed with bidirectional fitting relative to DMSO as the negative control and baseline of activity. Using a type of viability reporter, measures of total protein for gain or loss-of-signal activity can be used to understand the viability at the cellular-level. Furthermore, this assay endpoint can be referred to as a secondary readout, because this assay has produced multiple assay endpoints where this one serves a viability function. To generalize the intended target to other relatable targets, this assay endpoint is annotated to the cell cycle intended target family, where the subfamily is proliferation.\nThe levels of cell surface (or secreted, indicated by the prefix \"s\") biomarker endpoints were measured by ELISA. Overt cytotoxicity to cells in confluent adherent cultures (all systems other than the BT system) was assessed by measuring total protein levels using sulforhodamine B (SRB) staining in parallel cultures at the time of biomarker measurements, indicated as SRB endpoints. For proliferation assays for adherent cell types, individual cell types are cultured at sub-confluence and relative cell numbers quantified by SRB staining at time points optimized for each system (48 h: 3C and CASM3C systems; 72 h: BT and HDF3CGF systems; 96 h: SAg system). SRB was performed by staining cells with 0.1% SRB after fixation with 10% TCA and reading wells at 560 nm.Viability and proliferation of PBMC (T cells) was quantified by Alamar Blue reduction for the SAg and BT systems. For PBMC viability (referred to as PBMC Cytotoxicity within the assay endpoint names), cells were plated (75,000/well in a 96-well plate) and then chemical samples added for 1 h before addition of activators, SEB and TSST-1 (20 ng/mL final concentration each). Cells were incubated for 90 h. Then, Alamar Blue (20 uL/well) (Invitrogen, Cat DAL1100) was added for 6 h, and the plates were read with a fluorescence microplate reader at 546/580 nm (excitation/emission). For PBMC proliferation, cells were plated and activated as above but incubated for only 16 h prior to addition of Alamar Blue. Plates were read after 6 h.", "values": [{"smiles": "CCC(C)n1c(=O)[nH]c(C)c(Br)c1=O", "note": "(stereo not given)", "outcome": "inactive"}, {"smiles": "CNC(=O)Oc1cccc2ccccc12", "AC50": "13.9 µM (active)"}, {"smiles": "COc1cc(OC)nc(NC(=O)NS(=O)(=O)c2ncccc2OCC(F)(F)F)n1", "outcome": "inactive"}, {"smiles": "Clc1nc(Cl)nc(Nc2ccccc2Cl)n1", "AC50": "27.8 µM (active)"}, {"smiles": "CC1(C)C(C=C(Cl)Cl)C1C(=O)OC(C#N)c1cccc(Oc2ccccc2)c1", "note": "(stereo not given)", "outcome": "inactive"}, {"smiles": "O=C(Nc1ccccc1-c1ccc(Cl)cc1)c1cccnc1Cl", "outcome": "inactive"}, {"smiles": "CSC(=O)c1c(C(F)F)nc(C(F)(F)F)c(C(=O)SC)c1CC(C)C", "AC50": "30.6 µM (active)"}, {"smiles": "CC(C)=CC1C(C(=O)OCc2coc(Cc3ccccc3)c2)C1(C)C", "note": "(stereo not given)", "AC50": "15 µM (active)"}, {"smiles": "Clc1cccc(C(Cl)(Cl)Cl)n1", "outcome": "inactive"}, {"smiles": "CS(=O)(=O)c1ccc(C(=O)C2C(=O)CCCC2=O)c([N+](=O)[O-])c1", "outcome": "inactive"}, {"smiles": "Cc1c(COC(=O)[C@@H]2[C@H](/C=C(\\Cl)C(F)(F)F)C2(C)C)cccc1-c1ccccc1", "AC50": "16.9 µM (active)"}, {"smiles": "CCSC(=O)N1CCCCCC1", "outcome": "inactive"}, {"smiles": "N#CN=C1SCCN1Cc1ccc(Cl)nc1", "outcome": "inactive"}, {"smiles": "C=CCOC(=O)C(C)(C)OC(=O)c1cc(-n2c(=O)cc(C(F)(F)F)n(C)c2=O)ccc1Cl", "outcome": "inactive"}, {"smiles": "COC(=O)N(C(=O)N1CO[C@@]2(C(=O)OC)Cc3cc(Cl)ccc3C2=N1)c1ccc(OC(F)(F)F)cc1", "AC50": "7.63 µM (active)"}, {"smiles": "Cc1nc(N(C)C)nc(OC(=O)N(C)C)c1C", "outcome": "inactive"}, {"smiles": "COP(=S)(OC)SCn1nnc2ccccc2c1=O", "AC50": "26.2 µM (active)"}, {"smiles": "Nc1c(Cl)c(F)nc(OCC(=O)O)c1Cl", "outcome": "inactive"}, {"smiles": "CCN(CC)C(=O)C(C)Oc1cccc2ccccc12", "note": "(stereo not given)", "outcome": "inactive"}, {"smiles": "COC(=O)NC(=S)Nc1ccccc1NC(=S)NC(=O)OC", "AC50": "29.8 µM (active)"}, {"smiles": "CCN(CC)c1nc(C)cc(OP(=S)(OC)OC)n1", "AC50": "20 µM (active)"}, {"smiles": "C=C(C)CN(CC)c1c([N+](=O)[O-])cc(C(F)(F)F)cc1[N+](=O)[O-]", "AC50": "19.5 µM (active)"}, {"smiles": "CCCCC(C#N)(Cn1cncn1)c1ccc(Cl)cc1", "note": "(stereo not given)", "outcome": "inactive"}, {"smiles": "Nc1c(Cl)c(Cl)nc(C(=O)O)c1Cl", "outcome": "inactive"}, {"smiles": "CCNP(=S)(OC)O/C(C)=C/C(=O)OC(C)C", "note": "(stereo not given)", "outcome": "inactive"}, {"smiles": "COCC(=O)N(c1c(C)cccc1C)C(C)C(=O)OC", "note": "(stereo not given)", "outcome": "inactive"}, {"smiles": "CCCC(=NOCC)C1=C(O)CC(CC(C)SCC)CC1=O", "note": "(stereo not given)", "outcome": "inactive"}, {"smiles": "CCOP(=S)(OCC)Oc1nc(Cl)n(C(C)C)n1", "outcome": "inactive"}, {"smiles": "O=C(O)c1c(Cl)ccc2cc(Cl)cnc12", "outcome": "inactive"}, {"smiles": "CC(C)N1C(=O)c2ccccc2NS1(=O)=O", "outcome": "inactive"}, {"smiles": "COP(=S)(OC)Oc1ccc([N+](=O)[O-])c(C)c1", "AC50": "24.2 µM (active)"}, {"smiles": "OC(c1ccc(Cl)cc1)(c1ccc(Cl)cc1)C(Cl)(Cl)Cl", "AC50": "10 µM (active)"}, {"smiles": "CCCCOCN(C(=O)CCl)c1c(CC)cccc1CC", "AC50": "15.2 µM (active)"}, {"smiles": "Nc1cnn(-c2ccccc2)c(=O)c1Cl", "outcome": "inactive"}, {"smiles": "Cc1ccc(N=CN(C)C=Nc2ccc(C)cc2C)c(C)c1", "AC50": "14 µM (active)"}, {"smiles": "CC1(C)CCC(=Cc2ccc(Cl)cc2)C1(O)Cn1cncn1", "note": "(stereo not given)", "AC50": "1.31 µM (active)"}, {"smiles": "CO/N=C(/C1=NOCCO1)c1ccccc1Oc1ncnc(Oc2ccccc2Cl)c1F", "AC50": "26.7 µM (active)"}, {"smiles": "CC(C)N1C(=O)N(c2ccccc2)CSC1=NC(C)(C)C", "AC50": "32 µM (active)"}, {"smiles": "N#Cc1c(Cl)cccc1Cl", "outcome": "inactive"}, {"smiles": "COc1ccc(-c2ccccc2)cc1NNC(=O)OC(C)C", "outcome": "inactive"}]}]}
